Assay results from PubChem BioAssay AID1159580 (chemical genetic matrix, 2015).
“And” between values parts separate entries of the source, which are not always exact repeats. Equal entries are not always repeated. Out of some 5,500 compounds screened, about 2,000 (36%) were called active. Not shown: some 18% with an inconclusive outcome. No stated cut-off is given here; in the data, active means normalized growth mostly below about 0.91 (no sharp cut-off); inconclusive means no clear call, values can overlap the other calls; inactive means mostly above about 0.92. Some of the results follow.

Assay: chemical genetic growth profiling, strain panel (AID 1159580);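 further: tested at 20 µM; growth read once vehicle control cultures reached saturation at 30 °C; 1 = growth at the plate median or of vehicle wells; lower values mean less growth of the strain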
Details: growth OD

Measured: normalized growth

NCCSSCCN
inactive: S. cerevisiae deletion strains, locus YKL009W, strain mrt4, active compounds read low 1.03 | S. cerevisiae deletion strains, locus YKL068W, active compounds read low 1.01 | S. cerevisiae deletion strains, locus YKL085W, strain MDH1 (second series), active compounds read low 1.01 | S. cerevisiae deletion strains, locus YKL085W, strain MDH1, active compounds read low 1.01 | S. cerevisiae deletion strains, locus YKL160W, strain elf1, active compounds read low 0.995 | S. cerevisiae deletion strains, locus YKL190W, strain CNB1, active compounds read low 1.01 | S. cerevisiae deletion strains, locus YKR001C, strain vps1, active compounds read low 1.02 | S. cerevisiae deletion strains, locus YKR026C, strain gcn3, active compounds read low 0.993 | S. cerevisiae deletion strains, locus YKR091W, strain srl3, active compounds read low 0.993 | S. cerevisiae deletion strains, locus YLL001W, strain dnm1, active compounds read low 0.978 | S. cerevisiae deletion strains, locus YLL026W, active compounds read low 0.989 | S. cerevisiae deletion strains, locus YLL041C, strain sdh2, active compounds read low 0.997 | S. cerevisiae deletion strains, locus YLR027C, strain aat2, active compounds read low 0.99 | S. cerevisiae deletion strains, locus YLR039C, strain RIC1, active compounds read low 1.02 | S. cerevisiae deletion strains, locus YLR058C, strain SHM2, active compounds read low 1.01 | S. cerevisiae deletion strains, locus YLR102C, strain apc9, active compounds read low 0.994 | S. cerevisiae deletion strains, locus YLR113W, strain HOG1, active compounds read low 1.05 | S. cerevisiae deletion strains, locus YLR221C, strain rsa3, active compounds read low 0.998 | S. cerevisiae deletion strains, locus YLR258W, strain gsy2, active compounds read low 0.996 | S. cerevisiae deletion strains, locus YLR262C, strain YPT6 (second series), active compounds read low 0.994 | S. cerevisiae deletion strains, locus YLR262C, strain YPT6, active compounds read low 1.02 | S. cerevisiae deletion strains, locus YLR268W, strain sec22, active compounds read low 1.05 | S. cerevisiae deletion strains, locus YLR320W, strain mms22, active compounds read low 1 | S. cerevisiae deletion strains, locus YLR330W, strain CHS5, active compounds read low 1.01 | S. cerevisiae deletion strains, locus YLR342W, strain FKS1 (second series), active compounds read low 1 | S. cerevisiae deletion strains, locus YLR342W, strain FKS1, active compounds read low 0.983 | S. cerevisiae deletion strains, locus YLR357W, strain rsc2, active compounds read low 0.979 | S. cerevisiae deletion strains, locus YLR370C, strain arc18, active compounds read low 0.993 | S. cerevisiae deletion strains, locus YLR371W, strain rom2, active compounds read low 1.01 | S. cerevisiae deletion strains, locus YLR384C, strain iki3, active compounds read low 0.987 | S. cerevisiae deletion strains, locus YLR418C, strain cdc73, active compounds read low 0.999 | S. cerevisiae deletion strains, locus YML016C, strain PPZ1, active compounds read low 1 | S. cerevisiae deletion strains, locus YML032C, strain rad52, active compounds read low 1.03 | S. cerevisiae deletion strains, locus YML120C, strain ndi1, active compounds read low 0.995 | S. cerevisiae deletion strains, locus YML124C, strain tub3, active compounds read low 1 | S. cerevisiae deletion strains, locus YMR058W, strain fet3, active compounds read low 1 | S. cerevisiae deletion strains, locus YMR078C, strain ctf18, active compounds read low 1.01 | S. cerevisiae deletion strains, locus YMR125W, strain sto1, active compounds read low 1 | S. cerevisiae deletion strains, locus YMR129W, active compounds read low 1 | S. cerevisiae deletion strains, locus YMR205C, strain PFK2, active compounds read low 0.992 | S. cerevisiae deletion strains, locus YMR223W, strain ubp8, active compounds read low 0.981 | S. cerevisiae deletion strains, locus YMR231W, strain pep5, active compounds read low 1 | S. cerevisiae deletion strains, locus YMR263W, strain SAP30, active compounds read low 1.03 and 1 | S. cerevisiae deletion strains, locus YMR307W, strain GAS1, active compounds read low 0.996 | S. cerevisiae deletion strains, locus YNL067W, strain RPL9B, active compounds read low 1.03 | S. cerevisiae deletion strains, locus YNL071W, strain lat1, active compounds read low 1 | S. cerevisiae deletion strains, locus YNL128W, strain TEP1, active compounds read low 1.02 and 1 | S. cerevisiae deletion strains, locus YNL153C, strain GIM3, active compounds read low 1.03 | S. cerevisiae deletion strains, locus YNL175C, strain NOP13, active compounds read low 1 | S. cerevisiae deletion strains, locus YNL183C, strain NPR1, active compounds read low 1 | S. cerevisiae deletion strains, locus YNL197C, strain WHI3, active compounds read low 1.02 | S. cerevisiae deletion strains, locus YNL209W, strain ssb2, active compounds read low 1 | S. cerevisiae deletion strains, locus YNL224C, strain SQS1, active compounds read low 1 | S. cerevisiae deletion strains, locus YNL233W, strain BNI4, active compounds read low 1.02 | S. cerevisiae deletion strains, locus YNL248C, strain rpa49, active compounds read low 0.998 | S. cerevisiae deletion strains, locus YNL250W, strain rad50, active compounds read low 0.999 | S. cerevisiae deletion strains, locus YNL271C, strain bni1, active compounds read low 1.01 | S. cerevisiae deletion strains, locus YNL298W, strain CLA4, active compounds read low 1 | S. cerevisiae deletion strains, locus YNL307C, strain MCK1, active compounds read low 1.01 | S. cerevisiae deletion strains, locus YNL322C, strain KRE1 (second series), active compounds read low 0.998 | S. cerevisiae deletion strains, locus YNL322C, strain KRE1, active compounds read low 1.01 and 0.988 | S. cerevisiae deletion strains, locus YNR049C, strain mso1, active compounds read low 1 | S. cerevisiae deletion strains, locus YNR052C, strain pop2, active compounds read low 1 | S. cerevisiae deletion strains, locus YOL006C, strain TOP1, active compounds read low 1.08 | S. cerevisiae deletion strains, locus YOL012C, strain htz1 0.933 | S. cerevisiae deletion strains, locus YOL147C, strain pex11, active compounds read low 1 | S. cerevisiae deletion strains, locus YOR001W, strain rrp6, active compounds read low 0.989 | S. cerevisiae deletion strains, locus YOR061W, strain CKA2, active compounds read low 1.01 | S. cerevisiae deletion strains, locus YOR069W, strain VPS5, active compounds read low 1.01 | S. cerevisiae deletion strains, locus YOR070C, strain gyp1, active compounds read low 0.999 | S. cerevisiae deletion strains, locus YOR080W, strain dia2, active compounds read low 1 | S. cerevisiae deletion strains, locus YOR083W, strain WHI5 (second series), active compounds read low 1.01 | S. cerevisiae deletion strains, locus YOR083W, strain WHI5, active compounds read low 0.99 | S. cerevisiae deletion strains, locus YOR106W, strain vam3, active compounds read low 0.985 | S. cerevisiae deletion strains, locus YOR136W, strain idh2, active compounds read low 0.991 | S. cerevisiae deletion strains, locus YOR144C, strain elg1, active compounds read low 1.01 | S. cerevisiae deletion strains, locus YOR184W, strain ser1, active compounds read low 0.966 | S. cerevisiae deletion strains, locus YOR231W, strain MKK1, active compounds read low 1.09 | S. cerevisiae deletion strains, locus YOR265W, strain rbl2, active compounds read low 0.993 | S. cerevisiae deletion strains, locus YOR270C, strain vph1, active compounds read low 1.02 | S. cerevisiae deletion strains, locus YOR290C, strain snf2, active compounds read low 1.01 | S. cerevisiae deletion strains, locus YOR316C, strain cot1, active compounds read low 1.01 | S. cerevisiae deletion strains, locus YPL051W, strain arl3, active compounds read low 0.982 | S. cerevisiae deletion strains, locus YPL055C, strain LGE1, active compounds read low 0.994 | S. cerevisiae deletion strains, locus YPL078C, strain atp4, active compounds read low 0.998 | S. cerevisiae deletion strains, locus YPL106C, strain sse1, active compounds read low 0.984 | S. cerevisiae deletion strains, locus YPL240C, strain hsp82, active compounds read low 0.991 | S. cerevisiae deletion strains, locus YPL241C, strain CIN2, active compounds read low 1.01 | S. cerevisiae deletion strains, locus YPL256C, strain CLN2, active compounds read low 1.07 | S. cerevisiae deletion strains, locus YPR119W, strain clb2, active compounds read low 1.01 | S. cerevisiae deletion strains, locus YPR141C, strain kar3, active compounds read low 0.997 | S. cerevisiae deletion strains, locus YPR163C, strain tif3, active compounds read low 1.01 | S. cerevisiae deletion strains, locus YPR167C, strain met16, active compounds read low 1 | S. cerevisiae deletion strains, strain wtn01, active compounds read low 1.03 | S. cerevisiae strains, strain wild type, active compounds read low 1.01
